Screening results as filed in PubChem.
The list is not random: actives were taken first. Their share in the collection is about 0.5%.
E coli growth-1 – reduces bacterial viability in AddAB counter-screen. E. coli V3065 growth, OD600 absorbance, 18 h. inhibition, % at 11.9 µM. 0.27% of 330,000 active. AID 449728;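 active means inhibition above the campaign's mean inhibition across all tested compounds plus 3 SD, cut at about 9.9% in these data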;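 further: uninfected addAB+ strain grown without phage in ampicillin broth; 0% = DMSO wells and 100% = ciprofloxacin 0.95 µg/ml wells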
E coli growth-2 – inhibitors of Escherichia coli growth | OD600, 23 h; stronger effect = lower value | OD600 absorbance (concentration not given with the values) | 0.21% of 330,000 active;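 active means OD600 absorbance below the run mean of sample wells minus 3.6 SD, in any replicate, cut at about 0.56 in these data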
Tat transport – E. coli Tat transport inhibition; 0.036% of 340,000 active; E. coli MC4100 TorA-mCherry Tat export, fluorescence; inhibition, % at 10 µM;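 active means mean replicate inhibition at least 50% and at least half of replicates individually reaching 50%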;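 further: exported cargo escapes ClpAP degradation while cytoplasmic cargo is degraded and loses fluorescence; 0% = median of neutral control wells and 100% = median of NaSCN control wells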
AddAB inh – less growth of phage-infected E. coli with AddAB; E. coli expressing H. pylori AddAB, absorbance growth; inhibition, % at 11.9 µM; 0.29% of 330,000 active; AID 435030; in the data active means inhibition above about 12%;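 further: 0% = vehicle wells of infected cells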
phage Ecoli inh – E. coli growth loss with phage present; growth absorbance; inhibition, % at 11.9 µM; 0.26% of 360,000 active; AID 651602; in the data active means inhibition above about 11%
AddAB conf – confirmation screen: growth loss of phage-infected E. coli expressing H. pylori AddAB; shares compounds with AddAB inh; E. coli V3065 expressing H. pylori AddAB, T4 phage, OD; T4 phage with gene 2 nonsense mutations; inhibition, % at 11.9 µM; 64% of 880 active;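 active means mean inhibition above a set limit taken from the earlier primary screen, cut at about 13% in these data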;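 further: higher means less bacterial growth since AddAB block lets phage replicate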
RecBCD counter – AddAB counter-screen: growth loss of RecBCD+ E. coli infected with mutant T4 phage | shares compounds with AddAB inh | E. coli V66 + mutant T4 phage, OD growth | inhibition, % at 11.9 µM | 73% of 880 active;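 active means mean inhibition above the mean of solvent-only control wells plus 3 SD, cut at about 4% in these data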;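 further: optical density read after an 18 h incubation at 37 °C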
Bact viability – reduces bacterial viability, AddAB inhibitor counter-screen. shares compounds with AddAB inh. absorbance (AddAB counterscreen). inhibition, % at 11.9 µM. 35% of 880 active; in the data active means inhibition above about 25%
RecBCD conf – confirmation: growth loss of phage-infected RecBCD+ E. coli (RecBCD inhibitor screen); shares compounds with phage Ecoli inh; E. coli V66 + T4 2- phage, growth OD; inhibition, % at 11.9 µM; 45% of 890 active; AID 651982;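 active means mean inhibition over triplicates exceeding the hit threshold derived in the original primary screen, cut at about 11% in these data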
Ecoli viability – bacterial viability inhibition counter-screen for RecBCD | shares compounds with phage Ecoli inh | E. coli viability, absorbance (OD) growth | inhibition, % at 11.9 µM | 29% of 890 active; in the data active means inhibition above about 20%;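 further: E. coli strain V66 grown with compound alone and no phage infection; 0% = bacteria with DMSO vehicle only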
AddAB counter – growth loss of phage-infected AddAB E. coli, RecBCD counter-screen; E. coli expressing H. pylori AddAB + T4 phage, OD growth; gene 2 mutant T4, recBCD-deleted host; inhibition, % at 11.9 µM; 45% of 890 active; shares compounds with phage Ecoli inh;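 active means mean inhibition above the solvent-only control wells' mean plus 3 SD, cut at about 22% in these data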;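 further: higher means less bacterial growth from phage killing when AddAB is blocked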
* = called active by the depositor; nt = no result given; ! = not confirmed by another sample.

SMILES	E coli growth-1	E coli growth-2	Tat transport	AddAB inh	phage Ecoli inh	AddAB conf	RecBCD counter	Bact viability	RecBCD conf	Ecoli viability	AddAB counter
C=CCc1cccc(/C=N/NC(=O)CCC(=O)Nc2ccc(F)cc2)c1O	11*	nt	9	13*	13*	14*	16*	13	10	10	8
CCC(ONc1ccccc1C(F)(F)F)(C(=O)NN(C)C)c1ccccc1 (stereo unspecified)	23*	0.5	-10	101*	17*	98*	14*	62*	11*	12	103*
CCn1cc(C(=O)O)c(=O)c2cc(F)c(N3CCN(C(=S)NC(=O)c4ccc(F)c(F)c4)CC3)cc21	98*	0.07*	91*	98*	99*	100*	87*	99*	103*	103*	104*
S=C(Nc1ccc(Oc2ccc(NC(=S)NC3CCCCC3)cc2)cc1)NC1CCCCC1	5	0.68	2	4	0	nt	nt	nt	nt	nt	nt
Cn1nc([N+](=O)[O-])c(C(C#N)c2ccccn2)c(Cl)c1=O (stereo unspecified)	9	0.68	3	13*	6	41*	6.1*	22	nt	nt	nt
COc1ccc(Cl)cc1C(Nc1cccnc1)c1ccc2cccnc2c1O (stereo unspecified)	23*	0.72	2	14*	16*	8	12*	8	7	9	6
O=C(NCc1ccccc1)C1=CC(c2ccc3c(c2)OCO3)CC(OCCCCO)O1 (stereo unspecified)	nt	0.64	nt	nt	nt	nt	nt	nt	nt	nt	nt
CCCCn1nnc(NC(=O)c2ccc(-c3ccccc3[N+](=O)[O-])o2)n1	-1	0.62	14	3	4	nt	nt	nt	nt	nt	nt
Cc1nc(SCC(=O)Nc2ccc(N3CCOCC3)cc2)nc(C)c1C	13*	0.67	-10	14*	13*	9	9.1*	5	6	10	0
[N-]=[N+]=NC1C[C@H](n2ccc(=O)[nH]c2=O)O[C@@H]1CO (stereo partly specified)	38*	nt	-1	37*	32*	94*	20*	77*	41*	28*	85*
COc1ccc(C2CC=C(C(=O)O)C(c3cccc(Cl)c3)N2S(=O)(=O)c2ccc(Cl)cc2)cc1 (stereo unspecified)	nt	0.67	nt	nt	nt	nt	nt	nt	nt	nt	nt
CCCCN1C(Nc2ccccc2)=NCC1Cc1ccccc1 (stereo unspecified)	nt	0.7	nt	nt	nt	nt	nt	nt	nt	nt	nt
O=C(C1CC=CC2CCN(Cc3ccc(Cl)c(Cl)c3)C(=O)C21)N1CCN(c2ccccc2)CC1 (stereo unspecified)	nt	0.64	nt	nt	nt	nt	nt	nt	nt	nt	nt
C[n+]1cccc2c(Br)ccc([O-])c21	-4	0.65	2	1	2	nt	nt	nt	nt	nt	nt
N#Cc1nccnc1S(=O)(=O)c1cccs1	13*	0.49*	nt	19*	18*	64*	17*	16	17*	16	33*
Cc1noc(NS(=O)(=O)c2ccc(N/C=C/C(=O)c3cccnc3)cc2)c1C	8	0.66	-1	13*	2	0	3	1	nt	nt	nt
Cc1ccc(S(=O)(=O)NN=Cc2ccc(OCC(=O)NC(C)C)cc2)cc1	nt	0.73	nt	nt	nt	nt	nt	nt	nt	nt	nt
CS(=O)(=O)c1ccc(CNC(=O)C2(C(F)(F)F)CC(=CCc3ccccc3)CCCO2)cc1 (stereo unspecified)	nt	0.65	nt	nt	nt	nt	nt	nt	nt	nt	nt
COc1ccc(O)c(C=NNc2nc(Nc3ccccc3)nc(-n3nc(C)cc3C)n2)c1	nt	0.72	nt	nt	nt	nt	nt	nt	nt	nt	nt
CC(Sc1nnc(-c2cccs2)n1-c1ccccc1)C(=O)NCc1ccco1 (stereo unspecified)	-3	0.71	-1	1	0	nt	nt	nt	nt	nt	nt
Cc1cc2c(nc1C)CCCN2CC(C)ON=C1C2CCn3c(=O)n(-c4ccccc4)c(=O)n3C2C(O)C2OC12 (stereo unspecified)	nt	0.69	nt	nt	nt	nt	nt	nt	nt	nt	nt
CC(=NO)c1cc(C(C)(C)C)c(O)c(C(C)(C)C)c1	nt	0.72	nt	nt	nt	nt	nt	nt	nt	nt	nt
COc1ccccc1C=NNC(=O)C(=O)N1CCN(c2ccccc2OC)CC1	nt	0.65	nt	nt	nt	nt	nt	nt	nt	nt	nt
COc1ccc(/C=C2\SC(=O)N(CC(=O)NNC(=O)c3ccccc3O)C2=O)cc1	10*	0.71	0	17*	15*	11	10*	10	2	3	1
CCOc1ccc(NC(=O)c2ccc(NC(=O)c3cn4c5c(c(N6CCN(C)CC6)c(F)cc5c3=O)OCC4C)cc2)cc1 (stereo unspecified)	97*	0.067*	88*	95*	99*	100*	100*	99*	103*	104*	104*
SMILES	E coli growth-1	E coli growth-2	Tat transport	AddAB inh	phage Ecoli inh	AddAB conf	RecBCD counter	Bact viability	RecBCD conf	Ecoli viability	AddAB counter
COc1ccc(-c2oc3c(OC)c(OC)c(OC)c(O)c3c(=O)c2OC)cc1OC	8	0.7	3	13*	12*	8	4.1*	6	4	6	5
CC12CCC(C(=O)N(CSC(=S)NN=Cc3ccccc3)C1=O)C2(C)C (stereo unspecified)	nt	0.65	nt	nt	nt	nt	nt	nt	nt	nt	nt
COc1cccc(N2C(CC(C)=O)c3cc(C(F)(F)F)ccc3S2(=O)=O)c1 (stereo unspecified)	nt	0.67	nt	nt	nt	nt	nt	nt	nt	nt	nt
Cc1onc(-c2ccccc2)c1C(=O)NC(=S)NNC(=O)c1ccc(O)cc1O	20*	0.56	2	20*	15*	13*	14*	18	9	11	25*
COc1ccc(C(=O)NN=Cc2ccc(OC(=O)c3cccs3)cc2)cc1	nt	0.62	nt	nt	nt	nt	nt	nt	nt	nt	nt
COc1cccc(/C=N/NC(=O)C(=O)Nc2ccccc2OC(F)(F)C(F)F)c1O	15*	nt	-3	19*	17*	10	12*	10	4	4	7
O=C(O)CCC(=O)Nc1nnc(C(F)(F)F)s1	-1	0.77	1	1	2	nt	nt	nt	nt	nt	nt
C#CCOCCOCCOCCNc1nc(N2CCN(C(=O)C(CCC(=O)O)n3cc(C(N)Cc4ccc(O)cc4)nn3)CC2)nc(N2CCN(C(=O)C(CCCCN)n3cc(C(N)C(C)CC)nn3)CC2)n1 (stereo unspecified)	nt	0.7	nt	nt	nt	nt	nt	nt	nt	nt	nt
O=c1cc(-c2ccccc2)cc(-c2ccccc2)n1O	21*	0.43*	9	17*	19*	11	15*	14	10	14	10
Cc1c(C(=O)NNC(=O)c2ccccc2O)oc2ccc(Br)cc12	19*	0.71	-1	21*	13*	17*	17*	15	8	10	10
